The list is not random: actives were taken first. Their share in the collection is about 9%.
HPGD block: HPGD (human) dehydrogenase inhibition; P15428; purified HPGD, NADH fluorescence kinetic, PGE2 substrate; Potency, µM, for inactives: at the highest dose activity change, negative = inhibition, most hits filed as inhibitors; 150,000 tested, 4.3% active; AID 894; active means well fitted inhibition curve with a large enough effect, not every such curve was filed as active; inconclusive means small, poorly fitted or top-dose-only effect, or another doubt; inactive means no such curve, though single readings can be large or run the other way
Target sequence (P15428 whole entry, looked up): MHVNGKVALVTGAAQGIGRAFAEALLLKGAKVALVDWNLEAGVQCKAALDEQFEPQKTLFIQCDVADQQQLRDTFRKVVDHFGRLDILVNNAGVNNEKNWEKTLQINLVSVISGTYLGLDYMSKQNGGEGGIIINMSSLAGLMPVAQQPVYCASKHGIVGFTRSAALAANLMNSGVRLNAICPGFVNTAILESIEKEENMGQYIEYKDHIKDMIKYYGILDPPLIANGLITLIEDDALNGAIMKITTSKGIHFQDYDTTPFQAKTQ
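NADH formation kinetics: reaction with 30 uM PGE2 and 1 mM NAD+ (final), 20 nM enzyme, Tris-HCl pH 8 with Tween 20, after 15 min compound preincubation at room temperature. Fluorescence change, last versus first of five reads.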
Lamin A splicing: changes lamin A minigene splicing in HeLa cells; 200,000 tested, 0.01% active; Potency, µM (highest dose often 46.1 µM), for inactives: at the highest dose ratio change, negative = inhibition, actives largely listed as inhibitors; HeLa LMNA splicing GFP/RFP minigene ratio, 48 h; AID 1487; active means well fitted inhibition curve with a large enough effect in the signal ratio, with a control signal flat, not every such curve was filed as active; inconclusive means small, poorly fitted or top-dose-only effect, or effect the other way, or a change in a side signal; the % refers to the signal ratio
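Read-out is the ratio of GFP to DsRed2 object intensity, acquired by 488 nm laser-scanning cytometry on HeLa lamin A-EGFP minigene reporter cells. Compound incubation 48 hrs at 37 °C in Opti-MEM with 2% FBS; DMSO 0.5% final.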
IMPase Li inh: membrane-permeable IMPase blocker, potentiated with lithium; CHO-M1 cells, IP1 TR-FRET (IP-One), carbachol + lithium; Potency, µM (series often up to 59.4 µM), inactives show top-dose activity, negative = IMPase inhibition, hits mostly inhibitors; 210,000 tested, 0.35% active;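 further: IP1 builds up when IMPase is blocked and the TR-FRET signal falls; plate controls were basal vehicle for no effect and high inhibitor control for full effect; nearly all actives have a fitted effect of over 50% in size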
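IP1 accumulation measured by competitive TR-FRET in lysed CHO-M1 cells after 30 min compound exposure at 37C, with a small lithium addition to potentiate weak responses. Hill-equation AC50 from ratio and donor-channel data.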
Luc counter: counter-screen: inhibitors of Kinase-Glo firefly luciferase. Kinase-Glo luciferase, ATP luminescence, 8 min. Potency, µM (titrated, usually from 38.3 µM), without a hit: at the highest dose activity change, negative = inhibition, most hits filed as inhibitors. 200,000 tested, 0.28% active. AID 1379; further: nearly all actives have a fitted effect of over 60% in size
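Compound is pinned into ATP-containing buffer (10 uM ATP, imidazole pH 7.2, 7 mM MgCl2). Kinase-Glo luciferase reagent is then added. Light output is recorded following an 8-min room-temperature incubation.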
ALDH1A1 block: ALDH1A1 (human) enzyme inhibition | Purified ALDH1A1, NADH fluorescence, propionaldehyde substrate | P00352 | 220,000 tested, 7.3% active | Potency, µM (series often up to 75.3 µM), without a hit: top-dose activity, negative = inhibition, hits mostly inhibitors; active means well fitted inhibition curve with a large enough effect, not every such curve was filed as active; inconclusive means small, poorly fitted or top-dose-only effect, or another doubt; inactive means no such curve, though single readings can be large or run the other way;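 further: plate controls were no enzyme wells and a reference inhibitor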
Starred values were filed as active, the others as inactive; ! = not confirmed by another sample; [ ] = remark or other dose. Unless noted, the call rests on the fitted dose curve; in most records, active means well fitted curve in the direction sought with a large enough effect; inconclusive means small, poorly fitted or top-dose-only effect, or another doubt; inactive means no such curve, though single readings can be large; an effect the other way counts as inactive or inconclusive. Unless noted, on the % scale 0 is the no-effect control and ±100 the full control effect; potency means the concentration at half of the fitted maximal effect.

How did CCCCN1C(=O)/C(=C\c2ccco2)C(=O)N(CCc2ccccc2)C1=O do in these assays?
HPGD block: 32µM*; Lamin A splicing: 3%; IMPase Li inh: -2%[38.3 µM]; Luc counter: -2%; ALDH1A1 block: 3%

What do the screens show for `N#CC1(c2ccccc2)CCN(C2CC(=O)N(c3ccc(F)cc3)C2=O)CC1` (stereo unspecified)?
IMPase Li inh: 11%; Luc counter: -2%; ALDH1A1 block: 32µM*

Results for CC(C)c1nccn1Cc1ccc(Cl)cc1Cl ?
HPGD block: -1%; IMPase Li inh: -1%; Luc counter: -5%[7.66 µM]; ALDH1A1 block: 13%[13.5 µM]

What do the screens show for `O=C1NC(=O)C2(Cc3ccccc3N3CCCC32)C(=O)N1c1cccc(Cl)c1` (stereo unspecified)?
HPGD block: -7%; Lamin A splicing: 0%; IMPase Li inh: -10%[38.3 µM]; Luc counter: 2%; ALDH1A1 block: inconclusive

How did Cc1ccc([N+](=O)[O-])cc1C do in these assays?
HPGD block: -8%; IMPase Li inh: 13%; ALDH1A1 block: inconclusive

Results for CCCCCCCCCCCC[N+](C)(C)CCOc1ccccc1 ?
HPGD block: -6%; Lamin A splicing: inconclusive; IMPase Li inh: 29%; ALDH1A1 block: 14µM*

What do the screens show for `Cc1cc2c(C(C)C)c(O)c(O)c(C=O)c2c(O)c1-c1c(C)cc2c(C(C)C)c(O)c(O)c(C=O)c2c1O`?
HPGD block: 8.9µM*!; Lamin A splicing: inconclusive; IMPase Li inh: 10%; Luc counter: 0%; ALDH1A1 block: -8%

What do the screens show for `CCCN1[C@H](C(=O)OC)C[C@@H]2CC[C@@H](O)C[C@@H]21`?
HPGD block: -8%; IMPase Li inh: -7%; Luc counter: -1%; ALDH1A1 block: 0%

What do the screens show for `C=CCc1cc(C=C2C(=O)N(C)C(=O)N(C)C2=O)cc(OCC)c1OCc1ccccc1`?
HPGD block: 14µM*; Lamin A splicing: 0%; IMPase Li inh: -6%; Luc counter: -6%; ALDH1A1 block: 25µM*

Results for CCN1CCN(Cc2cc(C(C)(C)C)c(O)c(C(C)(C)C)c2)CC1 ?
HPGD block: 3%; Lamin A splicing: 4%; IMPase Li inh: 37%[38.3 µM]; Luc counter: -1%; ALDH1A1 block: 28µM*

How did CCCCC/C=C\C/C=C\C/C=C\C/C=C\CCCC(=O)N[C@H](C)CO do in these assays?
HPGD block: -1%; IMPase Li inh: -13%; Luc counter: -1%[39.9 µM]; ALDH1A1 block: 7.1µM*!

How did CCCCC/C=C\C/C=C\CCCCCCCCCC(=O)NCCc1ccc(O)c(O)c1 do in these assays?
HPGD block: -5%; IMPase Li inh: 7%; Luc counter: 1%; ALDH1A1 block: 2%

How did CC1CCN(C(=O)c2ccc(N3CC4CC(C3)c3cccc(=O)n3C4)c([N+](=O)[O-])c2)CC1 (stereo unspecified) do in these assays?
HPGD block: -19%; Lamin A splicing: -6%; IMPase Li inh: 8%; Luc counter: 1%; ALDH1A1 block: inconclusive

How did CCS(=O)(=O)N1N=C(c2cccc(NS(C)(=O)=O)c2)CC1c1ccccc1 (stereo unspecified) do in these assays?
Lamin A splicing: inconclusive; IMPase Li inh: 2%; Luc counter: 0%; ALDH1A1 block: 13µM*

How did CCCCN1C(=O)/C(=C/C=C/c2ccco2)C(=O)NC1=S do in these assays?
HPGD block: 10µM*; Lamin A splicing: -4%; IMPase Li inh: 1%; Luc counter: -1%; ALDH1A1 block: 16µM*

Results for CO[C@H]1[C@H](O)[C@H](O[C@@H]2[C@H](Oc3cccc4c(O)c5c(=O)oc6ccc(C)c7c(=O)oc(c34)c5c67)O[C@@H](C)[C@H](O)[C@H]2O)O[C@@H](C)[C@@H]1O ?
HPGD block: -2%; IMPase Li inh: 3%; Luc counter: -2%[7.66 µM]; ALDH1A1 block: -12%[13.5 µM]

How did COc1cc(/C=C2\C(=O)NC(=O)N(c3ccccc3)C2=O)cc(OC)c1OC do in these assays?
HPGD block: inconclusive; Lamin A splicing: -4%; IMPase Li inh: 14%[38.3 µM]; Luc counter: -4%; ALDH1A1 block: 13µM*

How did O=C(CN1CCCCC1)c1cccc(Br)c1 do in these assays?
HPGD block: -2%; Lamin A splicing: -8%; IMPase Li inh: -2%; Luc counter: 1%; ALDH1A1 block: 1.4µM*

What do the screens show for `Cc1noc(C(=O)Nc2sc3c(c2C#N)CCC3)c1Cl`?
HPGD block: 25µM*; Lamin A splicing: inconclusive; IMPase Li inh: -4%[38.3 µM]; Luc counter: 18%; ALDH1A1 block: 13µM*

How did O=C1NC(=S)NC(=O)C1=Cc1cccc2cc3ccccc3cc12 do in these assays?
HPGD block: -16%; IMPase Li inh: 26%; Luc counter: -6%[7.66 µM]; ALDH1A1 block: inconclusive

Results for CC1=CCCC2C1(C)CCC(C)C2(C)CC/C(C)=C/C[n+]1cn(C)c2c(N)ncnc21 (stereo unspecified) ?
HPGD block: -7%; IMPase Li inh: 23%; Luc counter: -5%; ALDH1A1 block: 18µM*

What do the screens show for `Cc1cccc(C(=O)Nc2ccc(Cl)cc2C(=O)c2ccccc2)c1`?
HPGD block: -15%; Lamin A splicing: 0%; IMPase Li inh: 21%[38.3 µM]; Luc counter: 0%; ALDH1A1 block: -7%

Results for CN1C(=O)C(=Cc2ccccc2Oc2ccc(Cl)c(F)c2)C(=O)N(C)C1=O ?
HPGD block: 11µM*; Lamin A splicing: -1%; IMPase Li inh: -4%[38.3 µM]; Luc counter: 2%; ALDH1A1 block: inconclusive

How did CCCN(CCC)C(=O)Cc1c(-c2ccc(Cl)cc2)nc2c(Cl)cc(Cl)cn12 do in these assays?
HPGD block: -19%; Lamin A splicing: inconclusive; IMPase Li inh: 10µM*; Luc counter: -3%; ALDH1A1 block: 6%

How did Cc1ccc(-c2nn(C)c(=O)c3ccccc23)cc1CNC(=O)/C=C/c1ccccc1 do in these assays?
HPGD block: inconclusive; Lamin A splicing: inconclusive; IMPase Li inh: 15%[38.3 µM]; Luc counter: -3%; ALDH1A1 block: 22µM*

How did Nc1nnnn1CCO do in these assays?
HPGD block: -4%; IMPase Li inh: -5%; Luc counter: -4%[7.66 µM]; ALDH1A1 block: 0%[13.5 µM]

Results for O=[N+]([O-])c1cc2c(cc1CNCCc1ccc3c(c1)OCO3)OCO2 ?
HPGD block: -3%; Lamin A splicing: -10%; IMPase Li inh: 4%; Luc counter: 0%; ALDH1A1 block: 28µM*

What do the screens show for `O=C(CSc1nnnn1-c1ccccc1)Nc1ccc(N2CCOCC2)c(Cl)c1`?
HPGD block: -8%; Lamin A splicing: inconclusive; IMPase Li inh: -1%[38.3 µM]; Luc counter: -2%; ALDH1A1 block: 2.2µM*

How did CCCCC/C=C\C/C=C\C/C=C\C/C=C\CCCC(=O)OC(CO)CO do in these assays?
HPGD block: 28µM*!; IMPase Li inh: -7%; Luc counter: -1%[39.9 µM]; ALDH1A1 block: 22µM*!

Assay outcomes (PubChem BioAssay)
